Data: the supplement of paper PMC6555819

Tested on: RXRa DBDmut IVT, anti-RXR (DBD mutation: RXRa K156A/R161A, NR concentration 90 nM)
Assay: PBM binding z-score (relative to random genomic background probes); higher = stronger binding; sequences stand for … in GC…GCGATTGACAGCGTAGAATGAAGG
In short: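 Antibodies against each partner of ligand-free nuclear receptor dimers (one per run) detected binding on custom Agilent 4×180K protein-binding microarrays after 1 h incubation. The double-stranded probes had 34-nt variable regions carrying direct-repeat seeds, single-nucleotide variants, half-site ablations and random human genomic background sequences. Binding z-scores, from regression-normalized fluorescence, use the random background probes as reference.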

Sequence	PBM binding z-score
TAGCCTAGGTCATTCAGGGGCCAATATAGAAAGC	2.06
CGAACTAGGTCAGGGACAGTGAATCTCCGCACGC	0.647
CCTGCTAGGTCATGGTCAGCTATTCTACAGTATG	2.05
GCTCGGAGGAAAAGGTCAGAGCTTTGTCCGTAGA	-0.162
ATACCAAGGTGATCGTGAGGTCGTAGATACTAAC	-0.0325
CCGAGTAGGTTATGTGGCATTCAGGCAACGGTGA	0.434
CGTAGTTGGTCAAGGTCACACACGCTATAGGTAC	2.14
CCTTACGGGTCACTGACAGGTTATAGTATTTGGA	1.85
ATATGTAGGTAAGCTGGGGTCATTCAGACTAGGC	1.8
TCGAGTAGCTTAGTCGGGGCATTCAGCCAACATA	-0.135
ATCTCTAGGTAACCTAGTTCAGTGAATGCCGAAC	0.329
TCATATAGGTAAAAAGGTGAAAGTCCGTAAGTTA	1.71
CCTACTGGGCCAAGGTCATTGATCAGTCAAAGCA	1.19
TAGCCTAGGTCATGCGGGCCAGTACAGTGTCGGC	0.739
AGAACGAGGGCAATGAGTTGATAGGACGGGTGGC	2.23
GATACAGGGTCAAGGCCAGAGTCCGCGTATTGAT	1.91
TCTTGTAGAGCAAGCAGGTTAAGAAAGCCTGAGT	-0.187
ACAAACAGGTGATGAAGGTAACTCAGGCTATCAT	0.298
GTACCCAGGTGAATAGGTCGTTGATGAGTAGGCG	-0.431
TCTGCTAGGTCGACGATGGTCAGCTAATCTGCTA	0.128

Sequence	PBM binding z-score
ATCTCTAGGTAAATATAGTTCAGTGAATGCAAAT	0.551
CAAACTAGGTCATGGTCAAAGTCGGTTTGTGCCA	1.45
CAAACTAGGCCAAAGGTCAAAGTCGAGCCAACCA	1.38
ATCTCTAGGTAATAGTTCAGTGAATCCCGAGGAT	0.172
CCTGCTAGGTCATGGTCAGCTACTCTACAGTATG	1.7
TAGCCTAGGTCATGGGCCGGTATACCACGCGAAC	-0.511
TAGCCTAGGTCAGTTCGGGCCAGTATACGCTATA	0.0401
GTAACGAGGGCATTCGAGTTGATAGCATGGCGAT	2.91
TGTCAAAGTTCAAAGGTAACATAAGTATCCACAC	4.43
ACTAGCAGGCCAAGGGTCCCTCAAGATTAGTCCG	-0.495
CCTTGTTGGTCAAGGTCACACACGCTATAGGTAC	1.83
AGTCAAAGTTCATCTACGTAACGTAAGATATGCT	4.59
GCATATAGGTAATACAAGGTGAAAGGCCGATTGT	0.113
ACAGACAGGTGAGTGAAGGTAACTCTGCTGGACG	-0.298
TCTTGTAGATCAGCATGTTAAGAAAGCTGGCCAA	0.518
CTAGACAGGTGAGAAGGTAACTCAGCCTCGATTA	-0.295
GCTGCTAGGTCAGGTTGGTCATCTAACGGGTACG	0.588
GCGACTGGGGCAAAGCAGGTTACGATAAGGTTGG	-0.265
TCGAGTAGGTTACCAATGGGGCAGTCAGCTTTCT	0.0356
CAAACTAGGTCACCGGAAGGTCAAACTCCGCATG	2.46
